Assay type in all cases: functional
Experiment [1] concerns the target Solute carrier family 2, facilitated glucose transporter member 1 (Homo sapiens) (UniProt P11166). Kind of experiment: ST_JUDE_LEISH: Cytotoxicity at 2uM final concentration against transgenic Leishmania Mexicana promastigotes LmGLUT1 that are glucose transport deficient and complemented with the human glucose transporter GLUT1. Activity is measured by DNA content using SYBR green in vitro.

Experiment [2] concerns the target Hexose transporter 1 (Plasmodium falciparum) (UniProt O97467). Kind of experiment: ST_JUDE_LEISH: Cytotoxicity at 2uM final concentration against transgenic Leishmania Mexicana promastigotes LmPfHT that are glucose transport deficient and complemented with the Plasmodium falciparum hexose transporter. Activity is measured by DNA content using SYBR green in vitro.

The target in experiment [3] is Glucose transporter (Leishmania mexicana) (UniProt O61059). Kind of experiment: ST_JUDE_LEISH: Cytotoxicity at 2uM final concentration against transgenic Leishmania Mexicana promastigotes LmGT2 that are glucose transport deficient and complemented with the L. Mexicana glucose transporter 2. Activity is measured by DNA content using SYBR green in vitro.

Each structure is given as a SMILES string.

Sequence of Solute carrier family 2, facilitated glucose transporter member 1 (Homo sapiens) (P11166 whole entry): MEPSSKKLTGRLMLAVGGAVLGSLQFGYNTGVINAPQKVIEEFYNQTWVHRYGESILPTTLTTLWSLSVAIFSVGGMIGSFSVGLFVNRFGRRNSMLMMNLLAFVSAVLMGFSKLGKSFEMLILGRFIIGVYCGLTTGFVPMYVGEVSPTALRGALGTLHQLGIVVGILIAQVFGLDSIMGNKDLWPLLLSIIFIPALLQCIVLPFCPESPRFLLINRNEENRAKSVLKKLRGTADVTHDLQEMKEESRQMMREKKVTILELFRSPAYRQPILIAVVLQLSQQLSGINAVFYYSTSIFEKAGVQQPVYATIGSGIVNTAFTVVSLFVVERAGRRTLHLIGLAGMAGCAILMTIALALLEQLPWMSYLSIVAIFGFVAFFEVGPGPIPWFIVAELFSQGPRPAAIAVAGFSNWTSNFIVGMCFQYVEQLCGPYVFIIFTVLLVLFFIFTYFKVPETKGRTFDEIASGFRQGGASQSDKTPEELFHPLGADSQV

In the case of `O=C(c1cc(-c2ccccc2)n[nH]1)N1CCN(S(=O)(=O)c2ccc(Cl)s2)CC1`, the results for the inhibition in experiment [1], in experiment [2] and in experiment [3] were 4.06%, 1.3% and 2.66%, respectively.
`O=C(CCc1c[nH]cn1)Nc1cccc(-c2cccc(-c3nc4cc(C(F)(F)F)ccc4[nH]3)c2)c1`: the inhibition is -0.34% in experiment [1], 0.58% in experiment [2] and 0.79% in experiment [3].
The matching figures for `Cc1ccccc1C1CCN(C2CCC(NC(=O)/C=C/c3ccc4c(c3)OC(F)(F)O4)CC2)CC1` (stereo not drawn): 0.14%, 5.21% and 2.92%.
The corresponding values for `O=C(/C=C/c1ccc(Cl)c(Cl)c1)NCCCCCN1CCCC(CNC(=O)Nc2ccc(Oc3ccccc3)cc2)C1` (stereo not drawn) are -0.78%, 0.69% and 0.61%.
For the molecule `CC(C)OC(=O)c1ccccc1S(N)(=O)=O`, the inhibition in experiment [1] is 15.3%; in experiment [2], 12.7%; in experiment [3], 7.97%.
Consider `Cc1ccc(-c2cc(C(=O)Nc3ccc(S(=O)(=O)N4CCOCC4)cc3)[nH]n2)c(O)c1C`, for which the inhibition in experiment [1] was 4%; in experiment [2], 0.56%; in experiment [3], -1.4%.
The matching figures for `Cc1cccc(CN2CCC(C(=O)Nc3ccc(-c4nc5ccccc5[nH]4)cc3)CC2)n1`: 2.6%, 2.69% and 3.71%.
The matching figures for `O=C(Nc1nc(-c2ccccn2)cs1)c1ccccc1COc1ccccc1`: -2.49%, 1.21% and -1.57%.
The corresponding values for `O=C(Cc1ccc(F)cc1)NC1CCN(c2ccnc3cc(Cl)ccc23)C1` (stereo not drawn) are 0.69%, 1.78% and 2.41%.
As for `CC[C@H](C)CNC(=O)c1cncc(-c2ccc(CN3CCC(N4CCCC4)CC3)cc2)c1`, the inhibition in experiment [1] was 0.53%; in experiment [2], 0.26%; in experiment [3], 1.05%.
On to `CCCCCCc1c(C)nc2cc(OC)ccc2c1O`, for which the inhibition was 3.2% in experiment [1], 5.49% in experiment [2] and 2.87% in experiment [3].
The corresponding values for `Cc1nc2ccc3ccc(CNc4ccc5c(c4)CN([C@@H](CCC(=O)O)C(=O)O)C5=O)cc3c2c(=O)[nH]1` are 1.71%, -0.99% and -1.52%.
The matching figures for `CCn1ccc2c(N3CCCCS3(=O)=O)cc(C(=O)N[C@@H](Cc3ccccc3)[C@H](O)CNC(C)(C)CCCC(C)C)cc21`: 2.17%, 1.95% and 5.14%.
With `Cc1ccc(N2C(N)=NC(N)=NC2c2ccccc2)cc1` (stereo not drawn), the inhibition in experiment [1] is 2.79%; in experiment [2], 2.24%; in experiment [3], 2.13%.
The matching figures for `O=C(Nc1ccnc2ccccc12)NC1CCN(CCc2ccccc2)CC1`: 12.1%, 10.9% and 7.91%.
The corresponding values for `O=C(/C=C/c1ccc(Cl)c(Cl)c1)N1CCC(CN2CCC(Cc3cc4ccccc4[nH]3)CC2)CC1` are 0.17%, 2.49% and 0.81%.
The corresponding values for `N=C(N)NN=CC(=O)Nc1ccc(Cl)c(C(F)(F)F)c1` are 8.87%, 7.04% and 9.08%.
As for `Nc1ccc(-c2cc(Cl)cc(Cl)c2)cc1-c1cc2ccccc2[nH]1`, the inhibition in experiment [1] is 2.84%; in experiment [2] it was 1.08%; in experiment [3], -0.38%.
In the case of `Fc1ccc2[nH]c(-c3ccc(-c4ccc(CN5CCN(CCN6CCOCC6)CC5)cc4)cc3)nc2c1`, the inhibition in experiment [1] came out at 5.88%; in experiment [2], 4.38%; in experiment [3], 1.45%.
The corresponding values for `O=C(Nc1ccc(-c2nc3ccccc3[nH]2)cc1)c1cccc(S(=O)(=O)N2CCCC2)c1` are 6.3%, 2.8% and 5.05%.
Regarding `O=C(NC1CCCCC1)N(Cc1cccc(-c2cccc(CNC3CCCC3)c2)c1)C1CCN(Cc2ccccc2)CC1`, the inhibition is 8.95% in experiment [1], 6.23% in experiment [2] and 7.71% in experiment [3].
The matching figures for `c1ccc2c3c([nH]c2c1)C(c1ccc2c(c1)CCO2)N(c1ncnc(N2CCN(CCCN4CCOCC4)CC2)n1)CC3` (stereo not drawn): 8.79%, 3.13% and 1.89%.
For `COc1cccc(CCNc2nc(NCc3ccccc3)c3cc(OC)c(OC)cc3n2)c1`, the inhibition in experiment [1] was 7.51%; in experiment [2] it was 5.93%; in experiment [3], 1.86%.
Consider `CN1CCN(c2ccc(Nc3nccc(-c4cnn5ncccc45)n3)cc2Cl)CC1`, for which the figures for the inhibition in experiment [1], in experiment [2] and in experiment [3] were 90.6%, 95.1% and 83.8%, respectively.
The corresponding values for `O=C(NC1CCCC1)c1cc2c(=O)n3ccccc3nc2[nH]/c1=N/CCc1ccccc1` are 11.5%, 8.49% and 5.94%.
As for `O=c1cc(NCCCNCc2ccc(C(F)(F)F)cc2F)[nH]c2ccccc12`, the inhibition in experiment [1] was 2.19%; in experiment [2] it was 0.29%; in experiment [3] it was -0.34%.
The corresponding values for `O=C(Nc1cccc(-c2ccc(-c3nc4cc(C(F)(F)F)ccc4[nH]3)cc2)c1)c1cccnc1` are 3.27%, 1.71% and -0.02%.
Take `N=C(N)Nc1nc(-c2cccc(NC(=O)Cc3ccccc3)c2)cs1`: the inhibition in experiment [1] amounted to 2.29%; in experiment [2], 4.02%; in experiment [3], 3.44%.
Take `COc1cc(C)nc2ccc(NC(=O)Nc3cccc4ccccc34)cc12`: the values for the inhibition in experiment [1], in experiment [2] and in experiment [3] were 3.38%, 5.33% and 3.45%, respectively.
Turning to `O=C(N1CCN(c2ccnc3cc4c(cc23)N(Cc2ccccc2)CC4)CC1)C(F)(F)F`, the inhibition in experiment [1] was 2.23%; in experiment [2], 3.24%; in experiment [3], 4.39%.
Take `CCOC(=O)c1cc(Cl)cc(Cl)c1OCCCON1C(=N)N=C(N)NC1(C)C`: the inhibition in experiment [1] came out at 0.88%; in experiment [2], 0.77%; in experiment [3], 1.35%.
As to `O=c1cc(NCCCNCc2[nH]c3cc(Cl)ccc3c2Cl)[nH]c2ccccc12`, the values for the inhibition in experiment [1], in experiment [2] and in experiment [3] were 5.19%, 3.33% and 4.15%, respectively.
Turning to `CCCN(CCC)CCCNc1ccc(C(=O)Nc2ccc(C(C)C)cc2)cc1[N+](=O)[O-]`, the inhibition in experiment [1] came out at 32.7%; in experiment [2], 22.2%; in experiment [3] it was 13.2%.
The corresponding values for `Fc1ccccc1-c1cc(Nc2ccncc2)nc(-c2cccnc2)n1` are 0.54%, 1.28% and -6.71%.
Regarding `COc1ccc2ncc(Cl)c([C@H](O)CN3CCC(NCc4cc5c(cn4)OCCO5)CC3)c2c1`, the inhibition in experiment [1] was 11%; in experiment [2] it was 7.96%; in experiment [3], 6.66%.
The corresponding values for `c1ccc(N2CCN(c3cc(-c4cccnc4)nc(-c4ccncc4)n3)CC2)nc1` are 2.7%, 1.5% and 0.92%.

For orientation: inhibition means the relative decrease from the control value, in per cent.

Source of the values: ChEMBL document CHEMBL3433997, “St. Jude Leishmania screening dataset” (2016).
